The source of these data is PubChem BioAssay AID2061306 (National Center for Advancing Translational Sciences (NCATS), 2025).

Structures are written as SMILES. Records with an inconclusive call do not appear. The source made the active and inactive calls. The call rests on the fitted dose curve; in most records, active means well fitted inhibition curve with a large enough effect; inconclusive means small, poorly fitted or top-dose-only effect; inactive means flat fitted curve, though single readings scatter.

A short description of the assay: Identification of antibody-drug conjugate (ADC) payloads which are substrates of ATP-binding cassette drug efflux transporters: ABCB1-HEK293-pcDNA cell line. The note with it: HEK293 empty-vector (pcDNA) control viability, CellTiter-Glo, 48 h. From the text:
Antibody-drug conjugates (ADCs) feature an antibody recognizing a specific protein joined to a potent toxic payload. Numerous antibody-drug conjugates have received FDA approval; however, clinical resistance arises. Resistance mechanisms include decreased expression or mutation of the antibody target, impaired payload release, or increased expression of ATP-binding cassette (ABC) efflux transporters associated with multidrug resistance. We therefore sought to characterize the interaction of ABC multidrug transporters with ADC payloads. We performed a high-throughput screen with 27 common ADC payloads using cells lines expressing ABC transporters P-glycoprotein (P-gp, encoded by ABCB1) or ABCG2 (encoded by ABCG2). Confirmatory assays were also performed using cells transfected to express P-gp, ABCG2, or MRP1 (encoded by ABCC1). Several commonly used ADC payloads were substrates of P-gp, including calicheamicin gamma1, monomethyl auristatin E, DM1, and DM4. All the pyrrolobenzodiazepines tested - SJG136, SGD-1882, SG2057, and SG3199 - were substrates of P-gp, ABCG2, and MRP1. […] These findings highlight the risk of transporter-mediated resistance with certain ADC payloads and underscore the importance of selecting payloads that evade ABC transporter recognition in future ADC development.
HEK-293 cells were transfected with empty vector (pcDNA) or vector containing the human ABCB1 (MDR-19), ABCG2 (R-5), or ABCC1 gene (MRP1) and were maintained in EMEM with 2 mg/mL G418 added to maintain transporter expression. The HeLa derivative KB-3-1 and the P-gp overexpressing KB-8-5-11 subline were maintained in DMEM; KB-8-5-11 additionally received 100 ng/mL colchicine. H460 parental cells were obtained from the Division of Cancer Treatment and Diagnosis Tumor Repository, National Cancer Institute at Frederick, MD and were cultured in RPMI. The ABCG2 expressing subline H460 MX20 was generated by selecting H460 cells in 20 nM mitoxantrone. Media in all cases was supplemented with 10% FBS and 1% penicillin-streptomycin. We explored 27 common ADC payloads, in two orthogonal, paired cell line sets-a drug selected and transfected set for each transporter--to identify substrates of the ABC transporters P-gp and ABCG2. Compounds were sourced from Levena Biopharma (San Diego, CA), Selleck Chem (Houston, TX), ChemieTek (Indianapolis, IN), or Microsource Discovery Systems (Gaylordsville, CT). Screening was performed as previously described. Briefly, cells were plated at a density of 500 cells/well in 1536 well plates with compounds added using a 1536-head pin tool (Kalypsys, San Diego CA). Cells were incubated with cytotoxic drugs and processed with CellTiter Glo reagent (Promega, Madison, WI) to determine viability after 48 hours. P-gp substrates were identified by comparing compound activity between paired sets of low-expressing (sensitive) and over-expressing (resistant) cell lines.
As to `CCN[C@H]1CO[C@@H](O[C@H]2[C@H](O[C@H]3C#C/C=C\C#C[C@]4(O)CC(=O)C(NC(=O)OC)=C3/C4=C\CSSSC)O[C@H](C)[C@@H](NO[C@H]3C[C@H](O)[C@H](SC(=O)c4c(C)c(I)c(O[C@@H]5O[C@@H](C)[C@H](O)[C@@H](OC)[C@H]5O)c(OC)c4OC)[C@@H](C)O3)[C@@H]2O)C[C@@H]1OC`, the Potency was 0.2 nM (active).

As to `COC(=O)c1cc2c3c(cc(O)c2[nH]1)N(C(=O)c1cc2cc(OC)c(OC)c(OC)c2[nH]1)CC3CCl` (stereo not given), the Potency was 0.4 nM (active). To `CC(C)(C)OC(=O)Nc1ccc2[nH]c(C(=O)N3C[C@@H](CCl)c4c3cc(O)c3ccccc43)cc2c1` belongs 8.4 nM (active); to `COc1cc2cc(c1Cl)N(C)C(=O)C[C@H](O)[C@]1(C)O[C@H]1[C@H](C)C1C[C@@](O)(NC(=O)O1)[C@H](OC)/C=C/C=C(\C)C2`, 2980 nM (active). Consider `CCN(C(C)=O)[C@H]1CO[C@@H](O[C@H]2[C@H](O[C@H]3C#C/C=C\C#C[C@]4(O)CC(=O)C(NC(=O)OC)=C3/C4=C\CSSSC)O[C@H](C)[C@@H](NO[C@H]3C[C@H](O)[C@H](SC(=O)c4c(C)c(I)c(O[C@@H]5O[C@@H](C)[C@H](O)[C@@H](OC)[C@H]5O)c(OC)c4OC)[C@@H](C)O3)[C@@H]2O)C[C@@H]1OC`, for which the Potency was 1.5 nM (active).

For `COc1cccc2c1C(=O)c1c(O)c3c(c(O)c1C2=O)C[C@@](O)(C(=O)CO)C[C@@H]3O[C@H]1C[C@H]2[C@H](O[C@@H]3[C@@H](OC)OCCN32)[C@H](C)O1`, the Potency is 0.0334 nM (active). The value for `COc1cccc2c1C(=O)c1c(O)c3c(c(O)c1C2=O)C[C@@](O)(C(=O)CO)C[C@@H]3O[C@H]1C[C@H](N)[C@H](O)[C@H](C)O1` was 29.8 nM (active); that for `CCc1c2c(nc3ccc(O)cc13)-c1cc3c(c(=O)n1C2)COC(=O)[C@]3(O)CC` was 4.7 nM (active). Turning to `COc1ccc(C2=CN3C(=O)c4cc(OC)c(OCCCOc5cc6c(cc5OC)C(=O)N5C=C(c7ccc(N)cc7)C[C@@H]5C=N6)cc4N=C[C@H]3C2)cc1`, the Potency was 1.3 nM (active). Turning to `CN(C)CCOc1ccc2[nH]c(C(=O)N3C[C@@H](CCl)c4c3cc(O)c3ccccc43)cc2c1`, the Potency is 0.4 nM (active).
